Results filed as inconclusive are left out. Where a call stands in place of a potency, no number is given. Calls of active or inactive are those of the source. The call rests on the fitted dose curve; in most records, active means well fitted curve in the direction sought with a large enough effect; inconclusive means small, poorly fitted or top-dose-only effect, or another doubt; inactive means no such curve, though single readings can be large; an effect the other way counts as inactive or inconclusive.
Target: RecQ-like DNA helicase BLM (Homo sapiens) (UniProt P54132)
Assay: qHTS Validation Assay for Inhibitors of Bloom's syndrome helicase (BLM) (AID 2364)
Conditions: BLM helicase DNA unwinding, fluorescence, in vitro; series mostly up to 57.1 µM
Method in brief: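 BLM 50 nM in 25 mM Tris-HCl pH 8.0, 5 mM NaCl, 2 mM MgCl2, 1 mM DTT, 0.01% Tween-20, 2.5 ug/ml poly(dI-dC); 15 min cpd preinc, RT. Start: 200 nM forked DNA + 2 mM ATP (final). TAMRA read, 2 reads 2 h apart.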

RecQ-like DNA helicase BLM (Homo sapiens), sequence (P54132 whole entry, looked up): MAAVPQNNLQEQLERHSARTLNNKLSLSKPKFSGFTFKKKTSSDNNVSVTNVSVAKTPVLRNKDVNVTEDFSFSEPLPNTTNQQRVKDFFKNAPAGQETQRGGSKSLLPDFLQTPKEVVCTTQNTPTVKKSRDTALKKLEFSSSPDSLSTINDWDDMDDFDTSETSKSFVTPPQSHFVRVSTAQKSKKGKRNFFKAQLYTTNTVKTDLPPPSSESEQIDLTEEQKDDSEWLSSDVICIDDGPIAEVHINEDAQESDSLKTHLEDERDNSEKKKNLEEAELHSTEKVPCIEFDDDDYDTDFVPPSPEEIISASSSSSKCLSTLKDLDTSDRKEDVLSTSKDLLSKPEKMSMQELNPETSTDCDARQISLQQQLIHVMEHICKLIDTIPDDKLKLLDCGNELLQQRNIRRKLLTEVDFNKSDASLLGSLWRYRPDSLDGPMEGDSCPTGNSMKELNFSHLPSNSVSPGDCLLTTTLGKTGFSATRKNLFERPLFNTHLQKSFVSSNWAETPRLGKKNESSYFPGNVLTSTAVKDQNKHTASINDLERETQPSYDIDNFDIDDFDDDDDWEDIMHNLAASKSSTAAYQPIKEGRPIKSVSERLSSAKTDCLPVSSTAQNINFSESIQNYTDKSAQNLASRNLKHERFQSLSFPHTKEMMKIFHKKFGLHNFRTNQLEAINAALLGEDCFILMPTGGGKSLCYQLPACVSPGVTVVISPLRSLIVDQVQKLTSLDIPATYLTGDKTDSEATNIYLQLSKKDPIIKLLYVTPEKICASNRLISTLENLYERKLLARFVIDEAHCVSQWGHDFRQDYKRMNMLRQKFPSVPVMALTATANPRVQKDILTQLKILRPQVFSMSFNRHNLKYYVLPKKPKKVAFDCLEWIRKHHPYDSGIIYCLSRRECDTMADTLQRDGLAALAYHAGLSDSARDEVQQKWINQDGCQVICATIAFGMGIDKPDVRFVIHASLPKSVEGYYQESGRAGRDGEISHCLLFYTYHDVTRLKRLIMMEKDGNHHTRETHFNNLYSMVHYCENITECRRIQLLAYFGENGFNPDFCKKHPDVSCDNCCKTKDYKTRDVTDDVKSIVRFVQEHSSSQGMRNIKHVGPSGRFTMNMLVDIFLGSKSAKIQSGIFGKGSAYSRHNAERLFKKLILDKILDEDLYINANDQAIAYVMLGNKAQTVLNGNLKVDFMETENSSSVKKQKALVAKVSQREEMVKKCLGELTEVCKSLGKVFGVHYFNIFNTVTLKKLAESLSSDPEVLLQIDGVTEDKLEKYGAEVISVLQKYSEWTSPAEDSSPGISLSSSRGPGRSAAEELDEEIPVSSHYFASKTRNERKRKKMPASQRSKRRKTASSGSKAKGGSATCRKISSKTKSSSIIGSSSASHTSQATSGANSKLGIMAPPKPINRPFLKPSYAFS

Row | Structure (SMILES) | Potency
1 | CCCCNC(=O)NS(=O)(=O)c1ccc(C)cc1 | inactive
2 | Cc1scc2c1N(C(=O)CN1CCN(C)CC1)c1ccccc1NC2=O | inactive
3 | CCn1ccnc1CC1COc2ccccc2O1 (configuration not stated) | inactive
4 | CN(C)C(=O)Oc1ccc[n+](C)c1 | inactive
5 | CN(C)CC[C@@H](c1ccc(Br)cc1)c1ccccn1 | inactive
6 | C[C@H](CS)C(=O)N1CCC[C@H]1C(=O)O | inactive
7 | Cc1ccc(S(=O)(=O)NC(=O)NN2CCCCCC2)cc1 | inactive
8 | CNCCC(Oc1ccccc1OC)c1ccccc1 (configuration not stated) | inactive
9 | CC(C(=O)O)c1ccc(CC2CCCC2=O)cc1 (configuration not stated) | inactive
10 | OCCN1CCN(CC/C=C2/c3ccccc3Sc3ccc(C(F)(F)F)cc32)CC1 | inactive
11 | Nc1c2c(nc3ccccc13)CCCC2O (configuration not stated) | inactive
12 | C(=C\c1ccccc1)/CN1CCN(C(c2ccccc2)c2ccccc2)CC1 | inactive
13 | CN(C)CCN(Cc1cccs1)c1ccccn1 | inactive
14 | c1cc(CN2CCCCC2)cc(OCCCNc2nc3ccccc3s2)c1 | inactive

System: not listed separately
Assay: Cytometric Cell-Based qHTS for Inhibitors of the mTORC1 Signaling Pathway in MEF (Tsc2-/-, p53-/-) Cells (AID 2660);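 further: percent of cells above a phospho-rpS6 to PI ratio cutoff in each well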
Conditions: mTORC1 pathway cytometry; series mostly up to 38.3 µM
Method in brief: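 Percent of cells positive for normalized phospho-S6 staining is reported, with the cutoff set from rapamycin (7.5 nM) versus DMSO wells. Tsc2-/-, p53-/- MEFs received compound for 24 hrs.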

Row | Structure (SMILES) | outcome
15 | CCCCNC(=O)NS(=O)(=O)c1ccc(C)cc1 | inactive
16 | CN(C(=O)CCCOc1ccc2[nH]c(=O)ccc2c1)C1CCCCC1 | inactive
17 | NC(Cc1ccc(Cl)cc1)C(=O)O (configuration not stated) | inactive
18 | COCCOC(=O)C1=C(C)NC(C)=C(C(=O)OC(C)C)C1c1cccc([N+](=O)[O-])c1 (configuration not stated) | inactive
19 | CCN(Cc1ccncc1)C(=O)C(CO)c1ccccc1 (configuration not stated) | inactive
20 | Fc1ccc(C(c2ccc(F)cc2)N2CCN(C/C=C/c3ccccc3)CC2)cc1 | inactive
21 | Cc1scc2c1N(C(=O)CN1CCN(C)CC1)c1ccccc1NC2=O | inactive
22 | COc1cc(Cc2cnc(N)nc2N)cc(OC)c1OC | inactive
23 | CC(=O)Oc1cc(C(C)C)c(OCCN(C)C)cc1C | inactive
24 | CO[C@@]1(NC(=O)CSCC#N)C(=O)N2C(C(=O)O)=C(CSc3nnnn3C)CS[C@@H]21 | inactive
25 | CC(=O)OCC1=C(C(=O)O)N2C(=O)[C@@H](NC(=O)Cc3cccs3)[C@H]2SC1 | inactive
26 | CCn1ccnc1CC1COc2ccccc2O1 (configuration not stated) | inactive
27 | CN(C)C(=O)Oc1ccc[n+](C)c1 | inactive
28 | Cc1nnc(SCC2=C(C(=O)O)N3C(=O)[C@@H](NC(=O)Cn4cnnn4)[C@H]3SC2)s1 | inactive
29 | CN(C)CC[C@@H](c1ccc(Br)cc1)c1ccccn1 | inactive
30 | C[C@H](CS)C(=O)N1CCC[C@H]1C(=O)O | inactive
31 | CCOC(=O)C1=C(C)NC(C)=C(C(=O)OC)C1c1cccc(Cl)c1Cl (configuration not stated) | inactive

Row | Structure (SMILES) | outcome
32 | Cc1ccc(S(=O)(=O)NC(=O)NN2CCCCCC2)cc1 | inactive
33 | CNCCC(Oc1ccccc1OC)c1ccccc1 (configuration not stated) | inactive
34 | CC(C(=O)O)c1ccc(CC2CCCC2=O)cc1 (configuration not stated) | inactive
35 | OC(CCN1CCCCC1)(c1ccccc1)C1CCCCC1 (configuration not stated) | inactive
36 | c1ccc2c(c1)CCCC2C1=NCCN1 (configuration not stated) | inactive
37 | Nc1c2c(nc3ccccc13)CCCC2O (configuration not stated) | inactive
38 | NC(N)=N/N=C/c1c(Cl)cccc1Cl | inactive
39 | CCNC(=O)N1CCN(CCCC(c2ccc(F)cc2)c2ccc(F)cc2)CC1 | inactive
40 | CCN(CC)CC(=O)Nc1c(C)cccc1C | inactive
41 | COc1ccc([C@@H]2Sc3ccccc3N(CCN(C)C)C(=O)[C@@H]2OC(C)=O)cc1 | inactive
42 | Cc1cc(C)c(/C=C2\C(=O)Nc3ccccc32)[nH]1 | inactive
43 | C(=C\c1ccccc1)/CN1CCN(C(c2ccccc2)c2ccccc2)CC1 | inactive
44 | C[C@]12CCC(=O)C=C1CC[C@@H]1[C@@H]2CC[C@@]2(C)[C@H]1CC[C@]2(O)C(=O)CO | inactive
45 | Cc1nc2c([nH]1)c(=O)n(C)c(=O)n2Cc1ccco1 | inactive
46 | CN(C)CCN(Cc1cccs1)c1ccccn1 | inactive
47 | COCCc1ccc(OCC(O)CNC(C)C)cc1 (configuration not stated) | inactive
48 | c1cc(CN2CCCCC2)cc(OCCCNc2nc3ccccc3s2)c1 | inactive

System: not listed separately
Assay: High Content Imaging Cell-Based qHTS for Inhibitors of the mTORC1 Signaling Pathway in MEF (Tsc2-/-, p53-/-) Cells (AID 2666);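 further: percent of cells scored positive for phospho-rpS6 Ser235/236 immunostaining by imaging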
Conditions: series mostly up to 38.3 µM
Method in brief: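 Read-out: % positive cells per well, with thresholds from highest- and lowest-signal wells, based on phospho-rpS6 (Ser235/236) intensity normalized to Hoechst nuclear stain. Cells: Tsc2-/-, p53-/- MEFs carrying empty vector; compound 24 hrs, 37 degree Celsius.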

Row | Structure (SMILES) | Potency
49 | CCCCNC(=O)NS(=O)(=O)c1ccc(C)cc1 | inactive
50 | CN(C(=O)CCCOc1ccc2[nH]c(=O)ccc2c1)C1CCCCC1 | inactive
51 | NC(Cc1ccc(Cl)cc1)C(=O)O (configuration not stated) | inactive
52 | COCCOC(=O)C1=C(C)NC(C)=C(C(=O)OC(C)C)C1c1cccc([N+](=O)[O-])c1 (configuration not stated) | inactive
53 | CCN(Cc1ccncc1)C(=O)C(CO)c1ccccc1 (configuration not stated) | inactive
54 | Fc1ccc(C(c2ccc(F)cc2)N2CCN(C/C=C/c3ccccc3)CC2)cc1 | inactive
55 | Cc1scc2c1N(C(=O)CN1CCN(C)CC1)c1ccccc1NC2=O | inactive
56 | COc1cc(Cc2cnc(N)nc2N)cc(OC)c1OC | inactive
57 | CC(=O)Oc1cc(C(C)C)c(OCCN(C)C)cc1C | inactive
58 | CO[C@@]1(NC(=O)CSCC#N)C(=O)N2C(C(=O)O)=C(CSc3nnnn3C)CS[C@@H]21 | inactive
59 | CC(=O)OCC1=C(C(=O)O)N2C(=O)[C@@H](NC(=O)Cc3cccs3)[C@H]2SC1 | inactive
60 | CCn1ccnc1CC1COc2ccccc2O1 (configuration not stated) | inactive
61 | CN(C)C(=O)Oc1ccc[n+](C)c1 | inactive
62 | Cc1nnc(SCC2=C(C(=O)O)N3C(=O)[C@@H](NC(=O)Cn4cnnn4)[C@H]3SC2)s1 | inactive
63 | CN(C)CC[C@@H](c1ccc(Br)cc1)c1ccccn1 | inactive
64 | C[C@H](CS)C(=O)N1CCC[C@H]1C(=O)O | inactive
65 | CCOC(=O)C1=C(C)NC(C)=C(C(=O)OC)C1c1cccc(Cl)c1Cl (configuration not stated) | inactive

Row | Structure (SMILES) | Potency
66 | Cc1ccc(S(=O)(=O)NC(=O)NN2CCCCCC2)cc1 | inactive
67 | CNCCC(Oc1ccccc1OC)c1ccccc1 (configuration not stated) | inactive
68 | CC(C(=O)O)c1ccc(CC2CCCC2=O)cc1 (configuration not stated) | inactive
69 | OC(CCN1CCCCC1)(c1ccccc1)C1CCCCC1 (configuration not stated) | inactive
70 | c1ccc2c(c1)CCCC2C1=NCCN1 (configuration not stated) | inactive
71 | Nc1c2c(nc3ccccc13)CCCC2O (configuration not stated) | inactive
72 | NC(N)=N/N=C/c1c(Cl)cccc1Cl | inactive
73 | CCNC(=O)N1CCN(CCCC(c2ccc(F)cc2)c2ccc(F)cc2)CC1 | inactive
74 | CCN(CC)CC(=O)Nc1c(C)cccc1C | inactive
75 | COc1ccc([C@@H]2Sc3ccccc3N(CCN(C)C)C(=O)[C@@H]2OC(C)=O)cc1 | inactive
76 | Cc1cc(C)c(/C=C2\C(=O)Nc3ccccc32)[nH]1 | inactive
77 | C(=C\c1ccccc1)/CN1CCN(C(c2ccccc2)c2ccccc2)CC1 | inactive
78 | C[C@]12CCC(=O)C=C1CC[C@@H]1[C@@H]2CC[C@@]2(C)[C@H]1CC[C@]2(O)C(=O)CO | inactive
79 | Cc1nc2c([nH]1)c(=O)n(C)c(=O)n2Cc1ccco1 | inactive
80 | CN(C)CCN(Cc1cccs1)c1ccccn1 | inactive
81 | COCCc1ccc(OCC(O)CNC(C)C)cc1 (configuration not stated) | inactive
82 | c1cc(CN2CCCCC2)cc(OCCCNc2nc3ccccc3s2)c1 | inactive

From PubChem BioAssay (NCATS)
